The list is not random: actives were taken first. Their share in the collection is about 3.7%.
tim10-1 inh – growth inhibitors of tim10-1 mutant yeast; S. cerevisiae tim10-1 ts strain growth, BacTiter-Glo, 24 h; inhibition, % at 20 µM; actives 2.2% (n = 330,000);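 active means inhibition of at least 40%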;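 further: mutant grown at 25 °C; 0% = DMSO wells with yeast and 100% = wells holding no yeast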
tim23-1 inh – inhibits growth of tim23-1 mutant yeast; S. cerevisiae tim23-1 growth, BacTiter-Glo luminescence, 24 h; inhibition, % at 20 µM; actives 1.3% (n = 330,000); AID 463212;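 active means growth inhibition of the mutant yeast at or above 50%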;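 further: temperature-sensitive mutant grown at 25 °C; plate controls were DMSO-treated mutant yeast for no effect and medium wells lacking yeast for full effect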
V-ATPase pHluor – yeast V-ATPase proton transport regulation by pHLuorin | actives 0.37% (n = 350,000) | response, % at 10 µM | S. cerevisiae, pHLuorin cytosolic pH fluorescence | AID 504577; in the data active means response mostly above about 7.3%, no sharp cut-off; inactive means mostly below about 5.4%; further: actives read high
TIM10 inh – TIM10 yeast growth inhibition; inhibition, % at 10 µM; AID 463195; actives 1.4% (n = 330,000); S. cerevisiae TIM10 strain growth, BacTiter-Glo luminescence, 24 h;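 active means inhibition of 40% or more at the single tested concentration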;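 further: wild-type TIM10 isogenic control strain grown at permissive 25 °C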
PfHsp90 yeast 2 – reduces growth (ATP signal) of yeast expressing P. falciparum Hsp90; S. cerevisiae expressing PfHsp90, BacTiter-Glo ATP, 48 h; yeast lacking PDR1 and PDR3 efflux regulators; actives 0.32% (n = 310,000); inhibition, % at 9.4 µM;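 active means every replicate shows inhibition above about 80%, whatever the replicate mean, limit read from the data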;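 further: 0% = DMSO neutral controls and 100% = 20 µM radicicol positive controls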
tim10-1 confirm – confirmation of tim10-1 mutant yeast growth inhibitors; actives 56% (n = 7,400); inhibition, % at 20 µM; AID 463213; shares compounds with tim10-1 inh; S. cerevisiae tim10-1 ts strain growth, BacTiter-Glo, 24 h;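 active means inhibition of yeast growth at or above a set limit in either of two repeat tests at 20 µM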;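 further: tim10-1 mutant grown at permissive 25 °C to find synthetic lethal compounds; 0% = DMSO yeast wells and 100% = medium wells without yeast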
* = called active by the depositor; . = no result given.

SMILES	tim10-1 inh	tim23-1 inh	V-ATPase pHluor	TIM10 inh	PfHsp90 yeast 2	tim10-1 confirm
O=C(CC(Sc1ccc(Br)cc1)C(=O)O)c1ccc(F)cc1 (stereo unspecified)	42.0*	29.2	-0.2	11.9	-13.1	25.4
Cc1cc(C)c(OCC(=O)Nc2ccc(S(=O)(=O)N3CCCC3)cc2)c(C)c1	40.7*	42.6	-1.0	26.8	-11.6	38.5*
Cc1ccccc1NS(=O)(=O)c1cc(C(=O)N2CCc3ccccc3C2)ccc1C	42.3*	37.0	1.9	4.5	.	32.7*
COc1ccc(-c2cc(C(=O)Nc3c(C)n(C)n(-c4ccccc4)c3=O)c3ccccc3n2)c(OC)c1	5.8	0.4	-4.0	4.0	-3.1	.
COc1ncccc1C(=O)NC1CCCc2c1cnn2-c1ccc(C)c(C)c1 (stereo unspecified)	51.8*	34.1	-1.5	28.5	-9.2	14.8
CC(/C=N\NC(=O)c1ccc2c(c1)OCO2)c1ccccc1 (stereo unspecified)	6.4	15.5	-1.5	-4.0	-18.6	.
CCOC(=O)COc1c(/C=N\OC)cc(Cl)cc1OC	18.6	3.3	-3.7	-8.3	-1.0	.
CCOc1ccc(Nc2nc(N)nc(CSC(=S)N3CCN(c4ccccc4)CC3)n2)cc1	7.0	26.1	-2.2	8.0	13.9	.
COc1cc(C2C=C(Nc3ccccc3)C(=O)N2c2ccccc2)ccc1O (stereo unspecified)	41.9*	20.6	3.0	19.3	14.2	10.9
CCOC(=O)c1c(C)[nH]c(C(=O)Nc2ccc3c(c2)OCO3)c1C	42.9*	45.1	.	38.6	.	31.7*
COc1ccc(Cl)cc1NC(=O)C1CCCN(c2ncnc3c2nc2n3CCCCC2)C1 (stereo unspecified)	55.8*	36.5	-4.3	24.3	30.0	23.4
Cc1ccc(NC(=S)NNC(=S)NC2CCCCC2)cc1	31.0	0.6	1.1	18.1	-34.2	.
Cc1ccc(S(=O)(=O)N/N=C/c2c[nH]c3ccccc23)cc1	-0.3	8.4	1.6	-1.6	-16.9	.
O=C(CCCN1CCC(C(=O)c2ccc(F)cc2)CC1)c1ccc(F)cc1	-5.9	-1.0	0.2	-8.1	-0.2	.
Cc1ccc(-n2ncc3c(=O)n(-c4cccc(C)c4)c(=O)[nH]c32)cc1	.	.	-5.2	.	.	.
O=C(/C=C\c1ccc(-c2ccccc2)o1)c1ccccc1	48.3*	45.5	-1.1	31.4	6.1	48.2*
Cc1c(C=O)c(C=O)c(C)n1Cc1ccccc1	42.0*	39.0	2.5	16.8	-8.5	21.0
Cc1ccc(SCCC(=O)OC(C)C(=O)Nc2ccccc2)cc1 (stereo unspecified)	2.3	-3.3	-3.9	-4.9	.	.
Cc1[nH]c(=O)nc(SCc2cccc(Cl)c2)c1C#N	10.5	6.6	-5.0	3.0	6.0	.
Cc1ccccc1NC(=O)c1cc(N)ccc1N1CCCCC1	41.3*	34.7	-0.5	20.6	.	31.8*
Cn1nc(-c2ccc(Cl)cc2)c2cc(C(=O)NCCN3CCOCC3)sc21	46.3*	42.4	-2.2	26.7	-13.7	27.1
O=C(CNC(=O)c1ccc(Br)o1)Nc1ccncc1	2.4	2.4	-4.4	-2.2	.	.
O=C(NC1CCCC1)c1cc2c(ccc3ccccc32)o1	16.8	19.9	0.6	-17.2	.	.
Cc1nc([N+](=O)[O-])c(Sc2nc3ccccc3[nH]2)n1Cc1ccccc1	43.7*	22.9	-0.5	4.2	10.1	22.1
CCOc1ccccc1-c1c2cc(O)c(=O)cc-2oc2cc(O)c(O)cc12	.	.	75.1*	.	93.1*	.
Cc1ccc(C(=O)NCCC2=CCCCC2)cc1S(=O)(=O)N1CCCCC1	41.0*	38.9	2.0	6.3	20.5	26.5
N#Cc1c(NC(=S)NC(=O)Cc2cccs2)sc2c1CCCCC2	46.6*	33.5	-6.7	18.5	.	28.6
CS(=O)(=O)N1CCCCC1CCN1CCCCC1 (stereo unspecified)	.	.	2.5	.	8.0	.
CCN1CCN(c2nnc(-c3ccccc3)c3ccccc23)CC1	-4.6	-2.5	4.5	11.4	-14.6	.
Cc1nc(C(C)NC(=O)CCc2nnc(CCCc3ccccc3)o2)c(C)s1 (stereo unspecified)	23.1	34.8	2.4	4.1	2.0	.
